# Screening results as filed in PubChem BioAssay.
# This is a sample that favours compounds with a hit; in the whole collection about 4.1% have one here.
# ALR inh: inhibitors of human ALR sulfhydryl oxidase, primary screen, biochemical, H2O2 detection, HRP-luminol luminescence, single point | FAD-linked sulfhydryl oxidase ALR (Homo sapiens), P55789 | inhibition, % (no concentration beside the values) | purified ALR, DTT oxidation | AID 485317, 2010 | 3.8% of 290,000 active;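 active = mean replicate inhibition above about 79%, with every replicate also reaching it, limit read from the data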
# Target sequence (P55789 whole entry, looked up): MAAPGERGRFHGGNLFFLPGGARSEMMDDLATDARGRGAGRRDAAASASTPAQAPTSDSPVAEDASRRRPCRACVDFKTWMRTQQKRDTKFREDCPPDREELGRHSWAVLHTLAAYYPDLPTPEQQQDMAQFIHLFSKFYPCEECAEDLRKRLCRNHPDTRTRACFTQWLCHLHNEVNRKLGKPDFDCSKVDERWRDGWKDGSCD
# IDE cell inh: human IDE inhibitors in live cells, primary screen, fluorescence polarization, HEK cells, FAbetaB substrate | Insulin-degrading enzyme (Homo sapiens), P14735 | FAbetaB cleavage | inhibition, % at 5.59 µM | 0.41% of 320,000 active | AID 434962, 2010;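 active = percent inhibition above the average of all tested compounds plus 3 SD, set per screening campaign, cut at about 16% in these data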;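 also: IDE supplied by intact live HEK cells; FP after avidin binding of uncleaved biotin substrate so inhibition keeps polarization high; 0% = DMSO wells and 100% = 60 µM reference IDE inhibitor Ii1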
# CaV13 FRET inh: Disruptors of the CACNA1D IQ motif to Ca2+-dependent inactivation inhibitor domain association, primary screening, Förster resonance energy transfer in intact living …. HEK cells, CFP/YFP FRET ICDI-IQ, plate reader, 10 min; percent FRET-ratio fall versus neutral wells. inhibition, % at 12.3 µM. 0.098% of 340,000 active;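 active = mean replicate inhibition of at least 30% and at least 1% of replicates passing that level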;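 also: 0% = median of the neutral control wells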
# IDE act: human IDE activators in live cells, primary screen, fluorescence polarization, HEK cells, FAbeta-B substrate | FAbeta-B cleavage; 0% vehicle, 100% cell-free pure enzyme wells | 0.073% of 340,000 active | activation, % at 5.96 µM;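 active = activation above the mean of all tested compounds plus 3 SD, set per screening campaign, cut at about 17% in these data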
# PfM18AAP inh-1: PfM18AAP inhibitors, malaria aminopeptidase, primary screen, biochemical, QFRET, recombinant enzyme | inhibition, % at 7.35 µM | H-Glu-NHMec fluorogenic cleavage | M18 aspartyl aminopeptidase (Plasmodium falciparum 3D7) | 1.2% of 290,000 active;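 active = inhibition above the campaign mean inhibition over all tested compounds plus 3 SD, cut at about 28% in these data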;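 also: 0% = plate median of test compound wells and 100% = 2 mM ZnCl2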
# PolyA inhibitor: polyadenylation inhibitors in yeast reporter cells, primary screen, luminescence, S. cerevisiae; S. cerevisiae SKY197-pL101 polyadenylation reporter, beta-gal luminescence; efflux-impaired pdr1/pdr3 knockout yeast; score 100 = 6 SD above DMSO; activity score, % at 12 µM; 0.02% of 300,000 active; AID 1875, 2009;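 active = lowest replicate activity score at least 50, where 100 means six control SD above control mean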;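 also: yeast exposed to compound for 9 h at 30 °C; higher score means more reporter readthrough which indicates perturbed polyadenylation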
# PfM18AAP inh-2: PfM18AAP inhibitors, malaria aminopeptidase, confirmation, biochemical, QFRET, recombinant enzyme, triplicate. shares compounds with PfM18AAP inh-1. H-Glu-NHMec fluorogenic cleavage. inhibition, % at 7.35 µM. 28% of 2,400 active;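 active = mean inhibition over replicate wells above the hit cutoff set for the earlier primary screen, cut at about 29% in these data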;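 also: 0% = median of test compound wells and 100% = 2 mM ZnCl2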
# CTSL1 counter: cathepsin L1 inhibitors, retest, confirmation, counter-screen for PFM18AAP inhibitor project, biochemical, QFRET, triplicate | shares compounds with PfM18AAP inh-1 | purified cathepsin L1, Z-Leu-Arg-MCA fluorescence | inhibition, % at 5.96 µM | 2,400 tested, under 10 active | AID 2178, 2009;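 active = average inhibition across replicates above the hit cutoff set in the earlier primary screen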;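 also: 0% = median of test compound wells and 100% = Z-Phe-Ala-diazomethylketone 1 µM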
# Numbers without * were called inactive; . = not tested or not shown.
SMILES,ALR inh,IDE cell inh,CaV13 FRET inh,IDE act,PfM18AAP inh-1,PolyA inhibitor,PfM18AAP inh-2,CTSL1 counter
O=C(Nc1ccc(Cl)cc1)c1csc(-c2ccncc2)n1,0.1,4.8,-5.5,1.3,-1.3,-9.5,.,.
CC(O)c1cc2c(s1)c1cnn(Cc3ccccc3F)c(=O)c1n2C (stereo not drawn),.,-1.9,.,3.4,.,.,.,.
CC(C)CNC(=O)NC1(C(F)(F)F)Oc2ccccc2O1,0.0,-0.7,-2.8,8.0,40.9*,7.3,-21.9,1.3
O=c1[nH]c(CSc2ncn[nH]2)nc2ccccc12,-2.1,-1.4,-15.9,4.4,69.2*,12.5,72.7*,5.2
CC(=O)N1CCc2c(sc(NC(=O)C3CC3)c2-c2nc3ccccc3s2)C1,-13.8,5.7,-9.2,2.9,34.0*,15.6,-29.1,-2.0
N#C/C(=C\c1c(N2CCN(c3ccccc3)CC2)nc2ccccn2c1=O)S(=O)(=O)c1ccccc1,0.5,3.8,-1.7,0.6,-5.3,14.7,.,.
CNC(=O)NC(=O)COC(=O)/C=C/c1cccc(Br)c1,2.0,12.8,0.0,-6.0,-3.7,25.8,.,.
CCOC(=O)N1CCN(C(=O)C(CC(C)C)NS(=O)(=O)c2ccc(C)cc2)CC1 (stereo not drawn),.,4.7,-1.8,0.9,.,.,.,.
Cc1ccc2c(=O)n3c(nc2c1)C(Cc1ccccc1)NC(=O)c1ccc(Cl)cc1-3 (stereo not drawn),6.6,-0.6,-10.7,.,.,.,.,.
CCCN1CCN(CCCNC(=S)Nc2ccc(OC)cc2)CC1,-8.2,2.9,-2.0,0.5,-17.7,9.7,.,.
Cc1cc(C)nc(NNC2=CC(=[N+]3CCCCC3)CC(C)(C)C2)n1,98.8*,0.9,9.4,-0.1,56.0*,-6.5,39.8*,1.1
Cc1nnc(N/N=C\c2ccc(-c3ccccc3[N+](=O)[O-])o2)n1N,-18.5,1.2,-5.1,5.4,43.2*,-23.4,-19.2,0.3
O=C(C(=O)N1CCC(CNS(=O)(=O)c2cc(C(F)(F)F)cc(C(F)(F)F)c2)CC1)c1cc2ccccc2o1,.,.,-7.4,.,.,.,.,.
S=c1nc(-c2ccco2)[nH][nH]1,98.7*,1.5,.,-2.0,44.4*,-16.8,9.7,-1.7
N/C(=N\NS(=O)(=O)c1ccccc1)c1ccccn1,59.4,-5.5,-1.2,-3.9,.,12.1,.,.
NC(=S)NNC(=S)Nc1ccccc1,97.4*,1.0,-1.4,-0.7,42.1*,5.4,2.1,-2.2
N#Cc1c(NC(=O)CSc2ccccn2)oc(-c2ccccc2)c1-c1ccccc1,.,4.5,-7.5,2.1,50.3*,4.1,-36.7,2.2
O=C(CCc1nnc(C2CCCCC2)o1)NCCCOc1cccnc1,1.1,1.2,-5.4,0.8,4.0,0.2,.,.
CCCCNC(=O)N1CCN(c2ccccc2OCC)CC1,29.5,3.9,-5.3,5.2,-1.0,4.3,.,.
COc1ccc(O)c(/C=N/c2sc(C)c(C)c2C#N)c1,7.7,2.2,-4.7,5.8,42.4*,8.0,-23.3,-1.2
CCN(c1ccccc1)S(=O)(=O)c1ccc(C(=O)N2CC(C)CC(C)C2)cc1 (stereo not drawn),-2.0,-3.7,-4.0,-1.0,.,-4.9,.,.
CC(C)CNC(=S)N1CCN(Cc2ccc3c(c2)OCO3)CC1,-0.2,-0.8,-1.2,-9.3,0.3,4.5,.,.
COc1ccc(/C=C(\C#N)C(=O)Nc2cc(S(=O)(=O)N3CCOCC3)ccc2N2CCCC2)cc1,-7.3,-5.2,-8.3,-4.0,40.0*,-3.4,-0.4,-3.5
CCN(CC)c1ccc([N+](=O)[O-])cc1/C=N/NC(=O)CC#N,8.7,10.7,-2.9,3.4,23.9,-7.9,.,.
